# Test results published in paper PMC7862700, “An all-to-all approach to the identification of sequence-specific readers for epigenetic DNA modifications on cytosine”.
# Assays:
# Experiment in all cases: DAPPL (digital affinity profiling via proximity ligation, sequencing); 10 mM Tris-HCl pH 7.5, 50 mM NaCl, 1 mM DTT, 4% glycerol, room temperature, 30 min; GST-TFs on glutathione beads, 16-mer random dsDNA library, 0.1% formaldehyde crosslink after washing; high values mean tight binding
# Conditions in all cases: protein: recombinant; tags: N-terminal GST; dsDNA, one strand shown
# ELK1 = target: T1, ELK1 (Homo sapiens, UniProt P19419 1-428)
# T1 sequence: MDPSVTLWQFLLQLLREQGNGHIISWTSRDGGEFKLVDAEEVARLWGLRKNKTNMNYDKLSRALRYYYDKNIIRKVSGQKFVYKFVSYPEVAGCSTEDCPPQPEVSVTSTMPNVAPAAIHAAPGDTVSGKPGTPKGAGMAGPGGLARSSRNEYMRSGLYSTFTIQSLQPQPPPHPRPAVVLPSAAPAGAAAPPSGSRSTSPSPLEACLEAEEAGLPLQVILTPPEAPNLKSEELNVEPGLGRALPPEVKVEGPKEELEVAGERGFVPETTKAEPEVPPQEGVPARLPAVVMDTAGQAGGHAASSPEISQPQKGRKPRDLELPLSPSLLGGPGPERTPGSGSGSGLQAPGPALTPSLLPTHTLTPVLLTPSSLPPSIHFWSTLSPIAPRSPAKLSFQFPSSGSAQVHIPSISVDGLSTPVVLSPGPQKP
# In short: (§1)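 A tag-only sample was pooled with DNA-barcoded human transcription factors that had been expressed in yeast as GST fusions and captured on glutathione beads. The pools were incubated for 30 min at room temperature with 200 nmole of a random double-stranded 16-mer DNA library in Tris/NaCl/DTT/glycerol buffer, then washed, crosslinked with 0.1% formaldehyde, proximity-ligated (BsaI/T4 ligase, 1 h, 37 °C), PCR-amplified and sequenced on an Illumina NextSeq500. Binding signal is each hexamer's read frequency for a factor divided by its frequency for the tag-only sample.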
# EHF = target: T2, EHF (Homo sapiens, UniProt Q9NZC4 1-300)
# T2 sequence: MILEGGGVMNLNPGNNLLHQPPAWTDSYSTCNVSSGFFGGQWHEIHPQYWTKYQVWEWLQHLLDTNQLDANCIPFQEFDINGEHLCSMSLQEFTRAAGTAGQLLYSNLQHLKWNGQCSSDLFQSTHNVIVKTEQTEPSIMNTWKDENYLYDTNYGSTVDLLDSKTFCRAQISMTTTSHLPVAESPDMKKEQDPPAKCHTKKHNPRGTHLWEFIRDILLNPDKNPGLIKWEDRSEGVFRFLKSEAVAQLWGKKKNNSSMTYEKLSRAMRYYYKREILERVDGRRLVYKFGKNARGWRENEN
# In short: as §1
# SPIC = target: T3, SPIC (Homo sapiens, UniProt Q8N5J4 1-248)
# T3 sequence: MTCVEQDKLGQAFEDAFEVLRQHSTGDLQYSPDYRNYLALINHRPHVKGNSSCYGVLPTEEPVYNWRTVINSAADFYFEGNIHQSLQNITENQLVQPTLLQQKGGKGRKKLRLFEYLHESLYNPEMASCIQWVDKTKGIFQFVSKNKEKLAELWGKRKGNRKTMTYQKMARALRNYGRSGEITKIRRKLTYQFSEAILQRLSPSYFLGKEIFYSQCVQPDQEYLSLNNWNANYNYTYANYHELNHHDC
# In short: as §1
# ELK4 = target: T4, ELK4 (Homo sapiens, UniProt P28324-2 1-405)
# T4 sequence: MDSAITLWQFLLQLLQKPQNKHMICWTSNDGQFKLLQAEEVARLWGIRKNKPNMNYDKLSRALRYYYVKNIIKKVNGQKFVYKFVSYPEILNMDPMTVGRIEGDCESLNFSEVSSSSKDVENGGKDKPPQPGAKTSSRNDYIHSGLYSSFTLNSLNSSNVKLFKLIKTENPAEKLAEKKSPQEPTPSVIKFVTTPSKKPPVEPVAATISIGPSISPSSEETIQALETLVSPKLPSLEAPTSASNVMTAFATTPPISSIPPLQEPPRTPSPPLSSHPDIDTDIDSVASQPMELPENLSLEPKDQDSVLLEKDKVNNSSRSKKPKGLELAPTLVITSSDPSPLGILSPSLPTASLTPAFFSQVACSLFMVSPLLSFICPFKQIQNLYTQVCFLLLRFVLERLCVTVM
# In short: as §1
# ELF3 = target: T5, ELF3 (Homo sapiens, UniProt P78545 1-371)
# T5 sequence: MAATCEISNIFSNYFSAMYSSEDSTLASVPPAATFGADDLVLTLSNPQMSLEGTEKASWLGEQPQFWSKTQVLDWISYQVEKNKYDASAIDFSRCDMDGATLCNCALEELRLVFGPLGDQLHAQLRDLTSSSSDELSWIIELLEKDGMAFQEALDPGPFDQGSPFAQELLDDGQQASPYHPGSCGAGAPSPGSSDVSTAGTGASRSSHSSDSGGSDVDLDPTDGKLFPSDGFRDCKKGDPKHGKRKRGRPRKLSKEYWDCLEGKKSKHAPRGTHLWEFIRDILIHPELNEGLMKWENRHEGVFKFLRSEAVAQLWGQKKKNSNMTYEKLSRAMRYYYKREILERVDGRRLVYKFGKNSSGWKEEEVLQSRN
# In short: as §1
# ELF4 = ELF4 (Homo sapiens, UniProt Q99607 1-663)
# In short: as §1
# ERF = target: T6, ERF (Homo sapiens, UniProt P50548 1-548)
# T6 sequence: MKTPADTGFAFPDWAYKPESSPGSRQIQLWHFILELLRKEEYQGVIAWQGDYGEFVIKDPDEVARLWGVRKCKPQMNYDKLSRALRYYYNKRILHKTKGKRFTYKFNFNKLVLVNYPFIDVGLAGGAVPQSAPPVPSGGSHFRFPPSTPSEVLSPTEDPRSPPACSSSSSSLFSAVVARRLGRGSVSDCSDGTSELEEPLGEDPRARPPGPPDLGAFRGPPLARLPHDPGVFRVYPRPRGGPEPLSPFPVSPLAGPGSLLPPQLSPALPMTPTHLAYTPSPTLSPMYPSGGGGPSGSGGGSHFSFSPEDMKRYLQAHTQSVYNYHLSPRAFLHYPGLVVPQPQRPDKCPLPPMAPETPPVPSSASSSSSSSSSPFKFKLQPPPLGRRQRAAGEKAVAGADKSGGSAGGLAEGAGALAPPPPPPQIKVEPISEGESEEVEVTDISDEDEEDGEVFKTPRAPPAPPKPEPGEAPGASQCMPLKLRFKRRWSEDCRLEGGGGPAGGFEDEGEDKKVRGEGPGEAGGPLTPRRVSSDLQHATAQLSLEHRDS
# In short: as §1
# ELF4, sequence (Q99607 whole entry): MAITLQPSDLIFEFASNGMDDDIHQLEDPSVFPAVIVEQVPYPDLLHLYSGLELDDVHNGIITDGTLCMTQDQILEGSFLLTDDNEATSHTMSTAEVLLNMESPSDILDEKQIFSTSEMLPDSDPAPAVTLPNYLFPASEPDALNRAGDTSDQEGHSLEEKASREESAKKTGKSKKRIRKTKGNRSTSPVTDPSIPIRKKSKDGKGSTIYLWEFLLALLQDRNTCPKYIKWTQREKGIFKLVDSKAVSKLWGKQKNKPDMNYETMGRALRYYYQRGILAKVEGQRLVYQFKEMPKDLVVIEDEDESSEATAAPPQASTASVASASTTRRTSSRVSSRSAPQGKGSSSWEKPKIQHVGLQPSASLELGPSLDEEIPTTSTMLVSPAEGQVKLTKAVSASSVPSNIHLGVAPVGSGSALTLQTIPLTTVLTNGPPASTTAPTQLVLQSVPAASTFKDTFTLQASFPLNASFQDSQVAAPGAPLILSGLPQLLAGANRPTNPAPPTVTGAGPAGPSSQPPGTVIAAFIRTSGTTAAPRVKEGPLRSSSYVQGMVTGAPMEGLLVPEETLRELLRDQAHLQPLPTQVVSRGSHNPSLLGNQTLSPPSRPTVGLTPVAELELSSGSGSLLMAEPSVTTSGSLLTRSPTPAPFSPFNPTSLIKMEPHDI
sequence,measurement,setting,value
TGGTGA,binding signal,ELK1,"1.04 fold enrichment (6-mer frequency, TF over GST control)"
same,binding signal,EHF,"1.09 fold enrichment (6-mer frequency, TF over GST control)"
same,binding signal,SPIC,"1.02 fold enrichment (6-mer frequency, TF over GST control)"
same,binding signal,ELK4,"1.04 fold enrichment (6-mer frequency, TF over GST control)"
same,binding signal,ELF3,"1.03 fold enrichment (6-mer frequency, TF over GST control)"
ATGGGA,binding signal,SPIC,"1.05 fold enrichment (6-mer frequency, TF over GST control)"
TGTCAG,binding signal,SPIC,"1 fold enrichment (6-mer frequency, TF over GST control)"
same,binding signal,ELK4,"1.02 fold enrichment (6-mer frequency, TF over GST control)"
ATTGTG,binding signal,SPIC,"1.07 fold enrichment (6-mer frequency, TF over GST control)"
same,binding signal,ELF4,"1 fold enrichment (6-mer frequency, TF over GST control)"
same,binding signal,ERF,"1.06 fold enrichment (6-mer frequency, TF over GST control)"
CTGGCG,binding signal,SPIC,"1.09 fold enrichment (6-mer frequency, TF over GST control)"
